High-throughput results deposited in PubChem BioAssay by The Scripps Research Institute Molecular Screening Center.
Compounds with a hit are over-represented: about 3.1% of the library has one in this group of screens.
PAFAH1B2 FP inh: inhibitors of human PAFAH1B2; 340,000 tested, 1.2% active; inhibition, % at 3.39 µM; recombinant PAFAH1B2, FP-rhodamine activity probe, fluorescence polarization;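 active = inhibition above the mean of all tested compounds plus 3 SD, cut at about 24% in these data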;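 also: 0% = enzyme with DMSO and 100% = wells lacking PAFAH1B2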
pPAFAH inh: pPAFAH (human) enzyme inhibition; Q13093; 330,000 tested, 1.5% active; AID 463082; inhibition, % at 3.39 µM; recombinant pPAFAH, FP-rhodamine probe fluorescence polarization;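 active = inhibition above the mean inhibition across the screen plus 3 SD, cut at about 25% in these data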;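 also: inhibitors block binding of the rhodamine activity-based probe so polarization drops; 0% = enzyme with DMSO and 100% = wells lacking pPAFAH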
PAFAH1B3 inh: PAFAH1B3 (human) inhibition. recombinant PAFAH1B3, FP-rhodamine probe, fluorescence polarization. Q15102. AID 492972. 340,000 tested, 0.28% active. inhibition, % at 3.39 µM;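 active = inhibition above the screen-wide average of all tested compounds plus 3 SD, cut at about 25% in these data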;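 also: 0% = enzyme with DMSO only and 100% = wells lacking PAFAH1B3 protein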
PAFAH2 inh: inhibitors of human PAFAH2; inhibition, % at 3.39 µM; AID 492956; recombinant PAFAH2, FP-rhodamine activity probe, fluorescence polarization; 340,000 tested, 0.99% active; Q99487;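 active = inhibition above the mean over all tested compounds plus 3 SD, cut at about 30% in these data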;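 also: inhibitors block probe labeling of enzyme so polarization drops; 0% = enzyme with DMSO and 100% = wells lacking PAFAH2 protein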
E coli Lon inh: E. coli protease La inhibition; inhibition, % at 7.94 µM; P0A9M0; purified E. coli Lon protease, fluorescence polarization; AID 602123; 360,000 tested, 0.42% active; in the data active = inhibition above about 13%, passing the limit was not always enough;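 also: 0% = enzyme with probe and DMSO and 100% = no enzyme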
Rin1-Abl PPI inh: inhibitors of human Rin1-Abl protein interaction | AID 588664 | 360,000 tested, 0.4% active | inhibition, % at 7.35 µM | TR-FRET Rin1/Abl binding, biochemical | P00519+Q13671; in the data active = inhibition above about 5%, passing the limit was not always enough
Active calls of the source: *; / = no result given.

SMILES	PAFAH1B2 FP inh	pPAFAH inh	PAFAH1B3 inh	PAFAH2 inh	E coli Lon inh	Rin1-Abl PPI inh
COc1ccc(NS(=O)(=O)c2ccc(C)c(C(=O)NC3CCN(Cc4ccccc4)CC3)c2)cc1	-2	26*	-1	4	12	-4
Cc1nc2ccc(S(=O)(=O)NCC(=O)NCc3ccc(Cl)cc3)cc2s1	25*	-2	2	3	0	-3
COCCN1C[C@@H](CO)O[C@@H](n2cnc3c(NCCCO)ncnc32)C1	/	/	/	/	-1	-5
O=C(NCCc1ccccc1)C1CCCN1C(=O)Nc1cccc(Cl)c1 (stereo unspecified)	27*	6	-1	8	5	-2
Cc1ccccc1NS(=O)(=O)c1ccc(NC(=O)CSCc2ccc(Br)cc2)cc1	-16	26*	-37	-41	4	0
COc1cc(/C=C(\CCC(=O)O)c2nc3ccccc3s2)ccc1OCC(=O)Nc1c(Cl)cccc1Cl	67*	5	6	0	-5	2
CCN(CC)c1ccc(S(=O)(=O)N2CCOCC2)cc1NC(=O)COC(=O)COc1ccccc1C	-8	3	-1	1	9	4
O=C(Nc1nnc(CCc2ccccc2)s1)c1cccc(F)c1	25*	-3	12	10	-6	0
O=S(=O)(Nc1ccccc1-c1ccccc1)c1ccccc1	26*	/	7	6	-12	2
O=C(COC(=O)CCNS(=O)(=O)c1ccccc1)Nc1ccc(OC(F)F)cc1	3	22	8	3	4	0
N/C(=N/OC(=O)c1ccccc1Cl)c1ncc([N+](=O)[O-])s1	26*	13	11	18	17	1
O=C(COc1ccc(Br)cc1CNC1CCCC1)Nc1ccccc1	0	2	5	1	-2	-2
COC(=O)c1c(NC(=O)C2C3CCC(O3)C2C(=O)O)sc2c1CCCCCC2 (stereo unspecified)	50*	6	8	7	9	1
C=CCN=c1scc(C)n1/N=C/c1ccc(O)c(O)c1	6	34*	12	10	8	1
O=C(Nc1c(C(=O)O)[nH]c2ccccc12)NC1CCCCC1	27*	11	-3	45*	-3	0
O=C(CC12CC3CC(CC(C3)C1)C2)NC1CC1	12	0	5	2	0	-2
c1ccc(Nc2nc(-c3ccccn3)cs2)cc1	2	1	4	4	30	-2
Cc1nnc(NC(=O)C2(c3ccccc3)CCOCC2)s1	3	-1	-2	0	-2	3
COCCN1CN(S(=O)(=O)c2ccc(Cl)cc2)c2nc3ccccc3nc21	7	-2	-2	0	7	1
CCOC(=O)Cn1cnc2sc(C(=O)OC)c(C)c2c1=O	1	-2	11	-4	0	-3
Cc1ccc(C)c(NC(=S)NCCSc2ccc(Cl)cc2)c1	37*	3	1	-5	7	2
CCCCc1ccc(S(=O)(=O)NCCCN2CCCC2=O)cc1	8	28*	4	4	-2	1
O=C(C[C@@H]1C/C=C\C[C@@H](Cc2ccc(F)cc2)C(=O)OC[C@H]2CCCN2C1=O)N[C@H](CO)Cc1ccccc1	31*	-1	7	1	0	-2
CCOC(=O)CCCCCC(=O)Nc1ccc2c(c1)C(=O)N([C@@H](C)CO)C[C@H](C)[C@H](CN(C)C(=O)Nc1ccc(C(F)(F)F)cc1)OCCCC[C@H](C)O2	/	/	/	/	-5	0
CCc1ccc2[nH]c3nc(N/N=C/c4ccc(O)cc4O)nnc3c2c1	23	28*	26*	14	-1	-2
Cc1cc(C)c(C)c(S(=O)(=O)N2CCC(C(=O)OCC(=O)N3c4ccccc4NC(=O)C3(C)C)CC2)c1C	0	5	7	3	-7	-1
N#CC1=C(SCC(=O)NC2CC2)NC(=O)C(C#N)C12CCCCC2 (stereo unspecified)	6	6	0	2	-11	5
CCCn1c(SC(C)C(=O)N2CCOCC2)nc2ccc(Br)cc2c1=O (stereo unspecified)	-2	-3	-1	-3	-15	1
CCNC(=O)C(=O)NCCc1ccc(Cl)cc1	25*	5	4	-3	3	0
